Bioassay records deposited in PubChem BioAssay by National Center for Advancing Translational Sciences (NCATS).
PI5P4K alpha inh: PI5P4K alpha (human) kinase inhibition | P48426 | PI5P4Kalpha enzyme, ADP-Glo luminescence, 60 min; active compounds read low | max response, % | 330,000 compounds, 1.2% hits | AID 652105; active means max response of -50% or lower; inconclusive means between -30% and -50%; inactive means -30% or higher; further: value at the top dose of about 77 µM; on the % scale 0 is the no-effect control and ±100 the full control effect
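Controls without substrate or without enzyme flank wells where PI5P4Kalpha converts substrate using 5 microM ATP (final). Incubation lasts 60 minutes at room temperature; ADP formed is read by ADP-Glo luminescence.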
JMJD2A Tudor: inhibitors of human JMJD2A Tudor domain; O75164; AlphaScreen JMJD2A-Tudor / H3K4me3 peptide binding; Potency, µM (top dose mostly 114 µM), inactives show top-dose activity change, negative = inhibition, hits mostly inhibitors; 390,000 compounds, 4.4% hits; AID 504339; further: potency means the concentration at half of the fitted maximal effect; on the % scale 0 is the no-effect control and ±100 the full control effect; nearly all actives have a fitted effect of over 50% in size
L3MBTL1 inh: L3MBTL1 (human) inhibition; AlphaScreen L3MBTL1–H3K9me1 peptide binding; Potency, µM (series often up to 57.1 µM), for inactives: at the top dose activity, negative = inhibition, usual class: inhibitors; 230,000 compounds, 0.66% hits; further: potency means the concentration at half of the fitted maximal effect; on the % scale 0 is the no-effect control and ±100 the full control effect; nearly all actives have a fitted effect of over 60% in size
Target sequence (Q9Y468 whole entry, looked up): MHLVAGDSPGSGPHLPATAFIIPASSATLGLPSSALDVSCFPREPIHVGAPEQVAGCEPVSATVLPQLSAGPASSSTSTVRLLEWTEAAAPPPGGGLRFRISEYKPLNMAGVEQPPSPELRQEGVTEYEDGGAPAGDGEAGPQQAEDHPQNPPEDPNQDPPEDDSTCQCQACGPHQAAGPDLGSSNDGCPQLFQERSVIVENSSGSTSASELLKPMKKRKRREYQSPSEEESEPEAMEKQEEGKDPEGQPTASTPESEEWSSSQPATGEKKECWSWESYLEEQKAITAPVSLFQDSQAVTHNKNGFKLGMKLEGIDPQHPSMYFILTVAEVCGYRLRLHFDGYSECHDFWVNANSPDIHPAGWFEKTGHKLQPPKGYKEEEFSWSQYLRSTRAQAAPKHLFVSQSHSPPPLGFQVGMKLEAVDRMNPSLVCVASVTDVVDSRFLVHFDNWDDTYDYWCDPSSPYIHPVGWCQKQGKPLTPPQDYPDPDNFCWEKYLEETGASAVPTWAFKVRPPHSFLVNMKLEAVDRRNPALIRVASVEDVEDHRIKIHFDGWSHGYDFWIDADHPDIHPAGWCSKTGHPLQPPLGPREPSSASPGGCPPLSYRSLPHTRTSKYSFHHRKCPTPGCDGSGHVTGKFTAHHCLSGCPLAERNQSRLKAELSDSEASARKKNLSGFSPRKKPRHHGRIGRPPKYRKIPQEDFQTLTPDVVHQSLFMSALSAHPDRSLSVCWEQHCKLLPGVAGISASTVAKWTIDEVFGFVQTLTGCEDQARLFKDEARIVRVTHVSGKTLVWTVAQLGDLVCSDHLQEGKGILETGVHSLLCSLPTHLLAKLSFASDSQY
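L3MBTL1 (50 nM) pre-complexed 30 min with biotinylated H3(1-15)K9me1 peptide (75 nM), then compounds added for 30 min at room temperature; AlphaScreen streptavidin donor/nickel chelate acceptor beads (10 ug/mL final) read after 30 min dark incubation.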
BAZ2B inh: BAZ2B (human) inhibition. Q9UIF8. AlphaScreen BAZ2B-H3K14Ac peptide displacement. Potency, µM (titrated, usually from 114 µM), inactives show at the highest dose activity change, negative = inhibition, most hits filed as inhibitors. 360,000 compounds, 4.4% hits; further: potency means the concentration at half of the fitted maximal effect; on the % scale 0 is the no-effect control and ±100 the full control effect; nearly all actives have a fitted effect of over 60% in size
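Inhibition is scored as reduced AlphaScreen emission. The BAZ2B/b-H3(5-23)K14Ac complex (50 nM each) in PBS pH 7.4, 0.01% Tween-20 meets compound (up to 110 uM) for 30 min at RT before bead addition.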
HP1b binding inh: inhibitors of HP1-beta chromodomain binding to methylated histone tails; P83916; AlphaScreen HP1-beta / biotin-H3K9me3 peptide binding; Potency, µM (doses to about 114 µM), for inactives: top-dose activity change, negative = inhibition, actives largely listed as inhibitors; 390,000 compounds, 0.56% hits; further: potency means the concentration at half of the fitted maximal effect; nearly all actives have a fitted effect of over 70% in size
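Compound inhibition of the preformed complex between 50 nM HP1-beta and 50 nM biotinylated H3K9me3 peptide was read by AlphaScreen. Buffer was PBS pH 7.4 with 0.01% Tween-20. Incubations ran 30 min at room temperature, with 10 ug/mL donor/acceptor beads.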
G9a inh: blocks human histone lysine methyltransferase G9a | Q96KQ7 | Potency, µM (titrated, usually from 102 µM), inactives show at the top dose activity, negative = inhibition, actives largely listed as inhibitors | 350,000 compounds, 8.8% hits | G9a H3K9 monomethylation, AlphaScreen, 2 h; further: potency means the concentration at half of the fitted maximal effect; on the % scale 0 is the no-effect control and ±100 the full control effect; nearly all actives have a fitted effect of over 75% in size
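AlphaScreen read-out: biotin-H3K9 peptide (500 nM) methylation by 20 nM enzyme with 20 uM SAM, 2 h at room temperature after 15 min compound preincubation; anti-monomethyl H3K9 antibody plus donor/acceptor beads, 10 min dark.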
An asterisk follows results filed as active; ? = inconclusive; nt = not tested or not shown; [ ] = another dose, or the depositor's remark. Shown are actives, neighbours in structure and some others; about 11% of the full set was active somewhere. Unless noted, the call rests on the fitted dose curve; in most records, active means well fitted inhibition curve with a large enough effect; inconclusive means small, poorly fitted or top-dose-only effect; inactive means no such curve, though single readings can be large or run the other way.

SMILES	PI5P4K alpha inh	JMJD2A Tudor	L3MBTL1 inh	BAZ2B inh	HP1b binding inh	G9a inh
Clc1ccc(N=NN2CCOCC2)cc1	0	2%	6%	7%	26%	50µM*
C=C(CO)C1Cc2cc(C(C)=O)ccc2O1 (centres undefined)	-6	?	nt	79µM*	-19%	4%[12.7 µM]
COc1cc(OC)cc(C(=O)Nc2cccc(N3CCCC3)c2)c1	nt	50µM*	-27%	-38%	-17%	3.5µM*
CC1(C)Cc2c(C#N)c(NCc3ccco3)nc(-c3ccco3)c2CO1	?	-14%	-10%[11.4 µM]	-10%	45%	?
COC(=O)c1c(-c2ccc(C)cc2)csc1NC(=S)NC(=O)c1ccc(F)cc1	10	-29%	-14%	-14%	13%	79µM*
NC(=S)NCCCC(N)C(=O)O (centres undefined)	nt	nt	nt	nt	nt	8.9µM*
NC(=O)c1cc[n+](CC2=C(C(=O)O)N3C(=O)[C@@H](NC(=O)[C@@H](c4ccccc4)S(=O)(=O)[O-])[C@H]3SC2)cc1	nt	nt	nt	nt	nt	3.8µM*
Cc1ccc(Cn2ccn(Cc3ccccc3F)c(=O)c2=O)cc1	nt	-18%	nt	-5%	29%	-4%[59 µM]
CCCc1n[nH]c(=S)n1Cc1ccco1	-1	5µM*	nt	6%	30%	?
COc1ccc(CNC(=O)CCc2c(C)nc3c4cccnc4nn3c2C)cc1	nt	-27%	nt	-14%	50%	18%[59 µM]
CCOC(=O)c1c(C)[nH]c(CCC(=O)NCc2ccccc2Cl)c1C	nt	-19%	nt	-14%	13%[57 µM]	-1%[59 µM]
COc1cc(/C=C2/C(=O)ON=C2C)cc(Cl)c1O	-59*	-24%	nt	56µM*	-11%	35µM*
CN(C)c1ccc(CNC(=O)C2CCN(c3nc4ccccc4[nH]3)CC2)cc1	nt	?	nt	?	-4%[57 µM]	16µM*
COc1ccc(N=Cc2cc(Cc3ccccc3Cl)cc([N+](=O)[O-])c2O)cc1OC	?	?	nt	?	-14%	40µM*
Cc1ccc(CNC(=O)C(C)n2c(=O)cc(-c3ccccc3)c3c(C)nn(C)c32)cc1 (centres undefined)	nt	-15%	nt	-14%	24%	-2%[59 µM]
CC(C)c1ccc(-c2c(C#N)c(N)nc3c2CCCCC3)cc1	12	-17%	nt	4%	42%	1.8µM*
CC(=O)c1ccc(NC(=O)c2sc(-n3nc(C)c(Cc4ccccc4)c3C)nc2C)cc1	nt	-10%	nt	-1%	36%	7%[59 µM]
COc1ccc(CCNc2oc(COc3ccc(Br)cc3)nc2C#N)cc1OC	8	?	nt	?	28%	40µM*
CCc1ccc(C=C2SC(=S)N(CCCC(=O)Nc3ccc(C(=O)O)cc3)C2=O)cc1	6	nt	nt	nt	nt	nt
CCOC(=O)c1c(NC(=O)C(C)Oc2ccc(Cl)c(C)c2)sc2c1CCCC2 (centres undefined)	nt	-8%	nt	-34%	-23%	3.2µM*
Cc1ccc(F)cc1NC(=O)CSCc1nc2sc(C)c(C)c2c(=O)[nH]1	-11	-22%	5%	-2%	12%	40µM*
COc1cc2nc(N(CCN(C)C)C(=O)c3ccc(S(=O)(=O)N(C)CC4CCCO4)cc3)sc2cc1OC (centres undefined)	1	-19%	nt	?	28%	32µM*
CC[C@H](C)[C@@H]1NC(=O)c2cc([N+](=O)[O-])cc(F)c2NCCCC[C@@H](C(N)=O)NC(=O)[C@H](CC(N)=O)NC1=O	1	-20%	3%	-2%	36%	?
CCOC(=O)C(N)CSC1CC(=O)N(c2ccc(OC)cc2)C1=O (centres undefined)	-3	-18%	nt	-17%	27%	45µM*
Cc1ccc(S(=O)(=O)N2CCCC2C(=O)Nc2nc3c(s2)CCCC3)cc1 (centres undefined)	6	-24%	-13%	?	-5%	45µM*
SMILES	PI5P4K alpha inh	JMJD2A Tudor	L3MBTL1 inh	BAZ2B inh	HP1b binding inh	G9a inh
CCOC(=O)N1CCC(N(CCN(C)C)C(=S)Nc2cccc(Cl)c2)CC1	1	-8%	nt	-31%	42%	9%[59 µM]
COc1cc([N+](=O)[O-])ccc1NC(=O)/C=C\C(=O)O	-3	-14%	4%	-33%	18%	-45%
CN[C@@H]1[C@H](O[C@@H]2O[C@H](C)[C@@](O)(CO)[C@H]2O[C@H]2[C@H](O)[C@H](O)[C@H](N=C(N)N)[C@@H](O)[C@@H]2N=C(N)N)O[C@@H](CO)[C@H](O)[C@H]1O	nt	nt	nt	nt	nt	10µM*
O=C(OCC(=O)c1ccc(Cl)s1)c1ccccn1	-15	32µM*	?	56µM*	17%	-10%[59 µM]
COc1ccc(CCN(C)CC(O)c2ccccc2)cc1OC (centres undefined)	-9	2.5µM*	-19%	?	?	28µM*
C#CCOCCOCCOCCNc1nc(N2CCN(C(=O)[C@H]([C@@H](C)CC)n3cc(CCCCN)nn3)CC2)nc(N2CCN(C(=O)[C@H](C)n3cc(CCC(=O)O)nn3)CC2)n1	-1	-20%	0%	?	7%	79µM*
NC(=O)c1c(NC(=O)C2CCCO2)sc2c1CCCCC2 (centres undefined)	?	?	-14%	-30%	?	3.5µM*
CCc1nc(N2CCCCC2)c2oc3ccccc3c2n1	nt	37%	nt	7%	104%	8%[59 µM]
CC(=O)c1cccc(Nc2nc(-c3cccc(C)c3)nc3ccccc23)c1	nt	-26%	nt	-7%	0%	7.1µM*
O=CN/C=C/c1cc(O)ccc1O	-64*	3.2µM*	16µM*	79µM*	?	1.4µM*
Cn1c(SCc2nc3ccccc3c(=O)[nH]2)nc2ccccc21	-12	-2%	-3%	-22%	18%	-22%
Cc1ccccc1-n1c(=O)n(Cc2ccccc2)c(=O)c2[nH]cnc21	-13	0%	1%	-1%	12%	21%[59 µM]
O=C(NNc1ccccn1)C(=O)NNS(=O)(=O)c1ccc(Cl)cc1	5	-18%	-2%	56µM*	31%	30%
Cc1cccc(OCc2nc(CC(=O)Nc3ccc(C)cc3C)cs2)c1	nt	-10%	nt	-3%	23%	14%[59 µM]
COc1ccc(Nc2nnc(SC(C)C(=O)NC3CC3)s2)cc1 (centres undefined)	-3	-14%	-2%	nt	23%	nt
CC1=C(C(=O)Nc2cccc(C(F)(F)F)c2)C2(CCCCCC2)OC1=O	nt	17%	nt	4%	16%	5%[59 µM]
COC(=O)c1sc2cccc(F)c2c1S(=O)(=O)Nc1cc(C)c(Cl)cc1OC	nt	-15%	nt	-17%	45%	2%[59 µM]
CNc1cccccc1=S	?	11µM*	4µM*	10µM*	-19%	3.5µM*
Cc1cc(C)n2ncnc2n1	2	-3%	nt	?	27%	50µM*
O=C(CCc1ccccc1)NNC(=O)Nc1ccccc1	-8	4%	0%	-6%	20%	1%
